Measurements published in PubChem BioAssay AID1979 (Broad Institute, 2009).
Out of some 300,000 compounds screened, about 1,700 (0.57%) were called active. Inconclusive results (about 2%) are left out.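 How the source made its calls: active means growth inhibition above about 58% in most replicates (limit read from the data, passing the limit was not always enough); inconclusive means exactly half the replicates above a set limit; inactive means most replicates below a set limit.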 The full list was thinned out, with actives kept by preference.

Assay: Candida growth reduction under fluconazole – CaCi-2 strain, Alamar Blue fluorescence, primary screen (AID 1979);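 further: all wells also contain fluconazole at 8 µg/ml as a sub-toxic cotreatment; 0% = median of DMSO wells and 100% = median of geldanamycin control wells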
Conditions: C. albicans CaCi-2 (fluconazole-resistant clinical isolate) + fluconazole, 48 h, stronger effect = higher value, concentration not given here

Growth inhibition, active:
CC(=O)Nc1ccc(Nc2c3ccccc3nc3ccccc23)cc1 111%
O=C(/C=C/c1ccco1)Nc1cccc(-c2nc3ccccc3[nH]2)c1 91.5%
Cn1c(NN)nc2sc3c(c2c1=O)CCC3 87.2%
COc1ccc(C2=NN(c3nc4ccccc4s3)C(=O)C2)cc1 94.5%
O=C(NCC(=O)N(CC1CCCO1)C(C(=O)NC1CCCCC1)c1ccccc1)c1ccco1 (stereo not drawn) 103%
Cc1cccc(NC(=O)c2ccc([N+](=O)[O-])o2)c1 83.3%
COc1ccc(C(=O)NC(=S)NNC(=O)CCc2ccccc2)cc1 114%
O=C(CC(NCCN1CCOCC1)C(=O)O)Nc1cccc(Cl)c1 (stereo not drawn) 90.7%
CN(C(=O)CC(NC(=O)c1ccccc1)(c1ccccc1)c1ccccc1)c1ccccc1 91.8%
O=C(N/N=C/c1cc([N+](=O)[O-])ccc1O)/C(=C\c1cccs1)NC(=O)c1ccccc1 116%
COc1cc(NS(=O)(=O)c2ccc3ccccc3c2)c2ncccc2c1 89.3%

Growth inhibition, inactive:
Cc1ccc(-n2nc3ccc(NC(=O)/C=C/c4ccco4)cc3n2)cc1C 20%
Cc1ccc(OCCC(=O)OCC(=O)N2c3ccccc3NC(=O)C2(C)C)cc1 -5.48%
O=S(=O)(/N=C(/Nc1ccccc1)c1ccccc1)c1cccs1 -39.8%
OC(COCCC12CC3CC(CC(C3)C1)C2)CN1CCCCC1 (stereo not drawn) 8.32%
Cc1c(C(=O)Nc2ccccn2)oc2ccc(Br)cc12 27.1%
Cc1cc(NC(=O)C(C)SCC(=O)Nc2ccccc2N2CCCCC2)no1 (stereo not drawn) 1.22%
O=C(CCc1ccccc1)NNC(=O)c1ccc(Br)cc1 5.83%
CC(=O)Nc1ccc(NC(=O)COc2ncnc3ccccc23)cc1 -12.4%
O=C(NN1C(=O)C2C(C1=O)C1C=CC2C12CC2)c1ccccc1Cl (stereo not drawn) 3.48%
O=C(CC(c1ccccc1)c1cc(Cl)ccc1O)NCCN1CCOCC1 (stereo not drawn) -8.66%
CCOc1ccc(-n2c(O)c(/C=N/c3ccnn3Cc3ccncc3)c3ccccc3c2=O)cc1 15.4%
O=C(Nc1ccc(Br)cn1)c1ccc([N+](=O)[O-])o1 18.1%
CC(=O)N(CC(O)CO)c1c(I)c(C(=O)NCC(O)CO)c(I)c(C(=O)NCC(O)CO)c1I (stereo not drawn) -2.27%
Clc1ccc(Nc2ccc3ccccc3n2)cc1 -23.2%
COCCOC(=O)C1=C(C)NC(=O)NC1c1cc2c(cc1Br)OCO2 (stereo not drawn) -1.28%
CCOc1ccc(CCNC(=O)COC(=O)c2c(OC)cccc2OC)cc1OCC 8.5%
CC(C)c1cc(CN2CCOCC2)cc(C(C)C)c1O 5.31%
CC1CCC(NC(=O)CNC(=O)c2ccc3ccccc3c2)CC1 (stereo not drawn) 4.42%
Cc1ccc(NS(=O)(=O)c2ccc(N/N=C/c3ccccc3OCC(=O)O)c([N+](=O)[O-])c2)c(C)c1 -7.09%
Oc1ccc(CN2CCN(c3ncccn3)CC2)cc1 -5.62%
COc1cc(/C=C(\C#N)c2nc3c(s2)CC(C)CC3)ccc1O (stereo not drawn) 43.5%
CC1CCCCN1S(=O)(=O)CCNC(=O)c1ccccc1 (stereo not drawn) 0.685%
O=S(=O)(NCCS(=O)(=O)N1CCN(c2ccccc2)CC1)c1ccc(F)cc1 0.355%
Brc1cnc2ccccc2c1N1CCCCC1 0.784%
Cc1cc(Nc2ccc(C(=O)N3CCCCC3)cc2)c2cccc(C)c2n1 2.84%
COc1cc(OC)cc(-c2nnc(SCC(=O)Nc3ccc(C(=O)O)cc3)s2)c1 -1.63%
Cc1ccc(S(=O)(=O)N2CCC(C(=O)OCC(=O)N(C)c3ccccc3)CC2)cc1C 5.01%
CCN1C(=O)[C@H]2[C@@H](c3ccc(-c4ccc(F)cc4)cc3)N[C@@](Cc3ccccc3)(C(=O)OC)[C@H]2C1=O -6.22%
Cc1c(Cl)c([N+](=O)[O-])nn1CCCC(=O)Nc1cc(Cl)ccc1Cl 0.816%
COC(=O)Cc1[nH]n(-c2nc3ccccc3s2)c(=O)c1C(C)=Nc1ccc(OC)cc1 5.2%
CC(C)C(=O)Nc1cccc(NC(=S)NC(=O)C(c2ccccc2)c2ccccc2)c1 50.4%
Cc1ccc(NC(=O)c2cnc(SCC(=O)NCC3CCCO3)n(C)c2=O)cc1 (stereo not drawn) -0.731%
COc1cc2cc(C(=O)N/N=C/c3cccc(OC)c3OC)[nH]c2cc1OC 0.698%
Cc1ccc(NC(=O)CN(C)C(=O)Cn2nnc(-c3ccccc3)n2)cc1 -6.13%
COc1ccc(OC)c(NC(=O)CSc2nc(-c3ccccc3)cc(=O)[nH]2)c1 55%
Cc1c(C(=O)NC(C)C2CC3CCC2C3)cccc1[N+](=O)[O-] (stereo not drawn) -2.33%
COc1ccc(C(=O)NC(=S)NNC(=O)c2c(-c3ccccc3)noc2C)cc1 32.7%
CCc1ccc2nc3sc(C(=O)Nc4nnc(CC)s4)c(N)c3cc2c1 44%
C[C@@H]1O[C@@H](OC[C@H]2O[C@@H](Oc3c(-c4ccc(O)cc4)oc4cc(O)cc(O)c4c3=O)[C@H](O)[C@@H](O)[C@@H]2O)[C@H](O)[C@H](O)[C@H]1O 1.9%
Cc1c(CCOC(=O)c2cc([N+](=O)[O-])ccc2Cl)sc[n+]1CCCCS(=O)(=O)[O-] -13.2%
CC(=O)O[C@H]1CC[C@@]2(C)[C@@H](CC[C@@H]3[C@@H]2CC[C@]2(C)[C@@H](C(C)(C)O)C[C@@H]32)C1 1.13%
O=C(Nc1cccc2c1CCCC2)c1ccc(F)cc1 -3.5%
Cc1ccc(CC(=O)N(C)CC(=O)N(CC(C)C)c2c(N)n(CC(C)C)c(=O)[nH]c2=O)cc1C 1.58%
COc1cc(C(=O)OCC(=O)N(CC(C)C)C2CCS(=O)(=O)C2)ccc1OCC(C)C (stereo not drawn) 5.68%
Cc1csc(SCC(=O)Nc2sccc2C#N)n1 4.45%
C=CCn1c(CC(=O)Nc2cccc(OC)c2)nnc1SCC(=O)NC1CCCCC1 4.51%
Cc1sc2ncnc(N3CCC(C(=O)NNC(=O)c4ccc(F)cc4)CC3)c2c1C 11%
